Assay [1] is described as follows: Drug repurposing screens with cells derived from glioblastoma tumor samples (AID 1345199). Also: nearly all actives have a fitted effect of over 40% in size. The following applies: GBM patient neurospheres viability, ATP luminescence, 48 h. A digest of the protocol: (§1)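 Primary testing used CD133+ neurospheres from four GBM patients, seven concentrations, 48 h exposure and ATP-based viability; confirmation added three slower-growing patient lines.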

Assay [2] has as its system astro (control astrocytes). The assay is described as above. The following applies: viability, ATP luminescence, 48 h; series mostly up to 45.9 µM. A digest of the protocol:
as §1

Setting [3] is: at 21.3 µM (top of the series), tumour line A.
[4] abbreviates: at 45.9 µM (top of the series), tumour line B.
Where [5] appears, read: at 45.9 µM (top of the series), tumour line D.
[6] abbreviates: at 46 µM (top of the series), tumour line A.
[7] abbreviates: at 46.1 µM (top of the series), tumour line C.
[8] abbreviates: at 20 µM (top of the series), tumour line C.
The mark [9] stands for this setting: at 21.2 µM (top of the series), tumour line B.
The mark [10] stands for this setting: at 21.2 µM (top of the series), tumour line D.

Inconclusive results are not listed. A number with no mark means an inactive call. Calls of active or inactive are those of the source. Calls follow the shape of the dose curve; as a rule, active = well fitted inhibition curve with a large enough effect; inconclusive = small, poorly fitted or top-dose-only effect; inactive = flat fitted curve, though single readings scatter.
% is scaled to controls: 0 for no effect and ±100 for the full control effect; potency is read from the fitted curve at half-maximal effect.

Regarding `C[n+]1ccccc1/C=N/O`, the activity, negative = cell killing in assay [1] (setting [3]) was -10.2%.

For the compound `CC(=O)[C@@]1(O)CC[C@H]2[C@@H]3C[C@H](C)C4=CC(=O)C=C[C@]4(C)[C@@]3(F)[C@@H](O)C[C@@]21C`, the activity, negative = cell killing in assay [1] (setting [3]) was 13.1%.

As for `CCCOC(=O)c1ccc(N)cc1`, the Potency in assay [1] (tumour line C) is 25.9 µM (active).

As for `OCCN1C[C@H](O)[C@@H](O)[C@H](O)[C@H]1CO`, the activity, negative = cell killing in assay [1] (setting [4]) is -4.15%; in assay [1] (setting [5]), -2.64%; in assay [1] (setting [6]) it was -17.7%; in assay [1] (setting [7]), -28.1%. For the same compound, the call in assay [2] was inactive.

On to `NC(N)=NCCN1CCCCCCC1`, for which the activity, negative = cell killing is -8.56% in assay [1] (setting [8]), -5.86% in assay [1] (setting [9]), 12.5% in assay [1] (setting [10]) and -16.2% in assay [1] (setting [3]). Further, the compound was classed as inactive in assay [2].

Regarding `CC(O)CCCCn1c(=O)c2c(ncn2C)n(C)c1=O` (centres undefined), the activity, negative = cell killing is -11.9% in assay [1] (setting [4]), -16.4% in assay [1] (setting [5]), -31.9% in assay [1] (setting [6]) and -1.44% in assay [1] (setting [7]).

As for `CC(=O)Oc1cccc(O)c1`, the activity, negative = cell killing was -1.54% in assay [1] (setting [4]), -17.1% in assay [1] (setting [5]), -23.9% in assay [1] (setting [6]) and -11% in assay [1] (setting [7]). The compound was classed as inactive in assay [2].

Regarding `O=C(Cn1ccnc1[N+](=O)[O-])NCc1ccccc1`, the activity, negative = cell killing in assay [1] (setting [4]) was 4.79%; in assay [1] (setting [5]) it was 3.98%; in assay [1] (setting [6]), -20.7%; in assay [1] (setting [7]), -17.9%.

Consider `Nc1ccncc1N`, for which the activity, negative = cell killing was -7.35% in assay [1] (setting [4]), -6.96% in assay [1] (setting [5]), -18.3% in assay [1] (setting [6]) and -14.3% in assay [1] (setting [7]). Moreover, the compound was called inactive in assay [2].

As to `OCC(O)CS` (centres undefined), the activity, negative = cell killing is -7.05% in assay [1] (setting [4]), -1.81% in assay [1] (setting [5]), -9.33% in assay [1] (setting [6]) and -1.31% in assay [1] (setting [7]). Further, in assay [2], the compound was called inactive.

On to `Cc1ncc(CO)c(CN)c1O`, for which the activity, negative = cell killing was 0.478% in assay [1] (setting [4]), 6.58% in assay [1] (setting [5]), -23.9% in assay [1] (setting [6]) and -87% in assay [1] (setting [7]). In assay [2], the call was inactive.

For the compound `COC(=O)c1ccccc1C(=O)c1ccc(OCCN2CCCCC2)cc1`, the activity, negative = cell killing in assay [1] (setting [4]) is -26.9%. The Potency in assay [1] (tumour line A) is 7.08 µM (active); in assay [1] (tumour line C) it was 20.6 µM (active); in assay [1] (tumour line D), 12.6 µM (active).

`COc1ccccc1OCC(O)CO` (centres undefined): the activity, negative = cell killing in assay [1] (setting [8]) is 14.1%; in assay [1] (setting [9]), -4.78%; in assay [1] (setting [10]), -22.3%; in assay [1] (setting [3]) it was -18.5%. The compound was called inactive in assay [2].

`CC(=O)N(CC(O)CO)c1c(I)c(C(=O)NCC(O)CO)c(I)c(C(=O)NCC(O)CO)c1I` (centres undefined): the activity, negative = cell killing in assay [1] (setting [4]) was -2.73%; in assay [1] (setting [5]), -8.17%; in assay [1] (setting [6]), -31.6%; in assay [1] (setting [7]), -23.8%. Besides, the result in assay [2] was inactive.

For `CC[N+](C)(CC)CCOC(=O)C1c2ccccc2Oc2ccccc21`, the activity, negative = cell killing was -11.7% in assay [1] (setting [4]), 10.5% in assay [1] (setting [5]), -6.39% in assay [1] (setting [6]) and -9.49% in assay [1] (setting [7]). The compound was called inactive in assay [2].

As for `C/C(=C(\CCO)SS/C(CCO)=C(\C)N(C=O)Cc1cnc(C)nc1N)N(C=O)Cc1cnc(C)nc1N`, the activity, negative = cell killing was 0.803% in assay [1] (setting [4]), 1.23% in assay [1] (setting [5]), -2.85% in assay [1] (setting [6]) and 0.411% in assay [1] (setting [7]).

`CNCc1ccccc1`: the activity, negative = cell killing in assay [1] (setting [4]) was -13%; in assay [1] (setting [5]), -15.9%; in assay [1] (setting [6]), -19.4%; in assay [1] (setting [7]) it was -9.99%. Also, in assay [2], the compound was called inactive.

Consider `C/C=C/C(=O)N(CC)c1ccccc1C`, for which the activity, negative = cell killing in assay [1] (setting [8]) was -3.94%; in assay [1] (setting [9]), 0.996%; in assay [1] (setting [10]), -17.6%; in assay [1] (setting [3]) it was -13.7%. Besides, the result in assay [2] was inactive.

`O=C(NCC(O)CO)c1c(I)c(C(=O)NCC(O)CO)c(I)c(N(CCO)C(=O)CO)c1I` (centres undefined): the activity, negative = cell killing was -7.07% in assay [1] (setting [8]), -9.85% in assay [1] (setting [9]), 1% in assay [1] (setting [10]) and -9.08% in assay [1] (setting [3]). Besides, the result in assay [2] was inactive.

Consider `Cc1ccsc1/C=C/C1=NCCCN1C`, for which the activity, negative = cell killing was -9.86% in assay [1] (setting [8]), -2.99% in assay [1] (setting [9]), -7.19% in assay [1] (setting [10]) and -22.2% in assay [1] (setting [3]). The call in assay [2] was inactive.

On to `CC(C)C[C@@H](N)C(=O)O`, for which the activity, negative = cell killing was 3.77% in assay [1] (setting [4]), 29.1% in assay [1] (setting [5]), 14.9% in assay [1] (setting [6]) and -0.0622% in assay [1] (setting [7]). Moreover, the call in assay [2] was inactive.

Take `Cc1c(NC(=O)c2cccnc2)c(=O)n(-c2ccccc2)n1C`: the activity, negative = cell killing was -4.61% in assay [1] (setting [8]), 2.25% in assay [1] (setting [9]), 12.3% in assay [1] (setting [10]) and -13.1% in assay [1] (setting [3]). Further, in assay [2], the result was inactive.

Regarding `Cc1cccc(C(=O)O)c1O`, the activity, negative = cell killing in assay [1] (setting [4]) is -1.64%; in assay [1] (setting [5]), -5.93%; in assay [1] (setting [6]) it was -19.5%; in assay [1] (setting [7]), -18.8%. In addition, the compound was classed as inactive in assay [2].

For `O=C(O)c1ccc[n+]([O-])c1`, the activity, negative = cell killing in assay [1] (setting [4]) was -13.5%; in assay [1] (setting [5]), 12.2%; in assay [1] (setting [6]), -25.2%; in assay [1] (setting [7]), -21.7%. Further, in assay [2], the compound was called inactive.

Regarding `C=CCSCC1Nc2cc(Cl)c(S(N)(=O)=O)cc2S(=O)(=O)N1` (centres undefined), the activity, negative = cell killing in assay [1] (setting [4]) was -4.84%; in assay [1] (setting [5]), -16.7%; in assay [1] (setting [6]), -17.1%; in assay [1] (setting [7]), -16.4%. Moreover, the compound was called inactive in assay [2].

As for `CC(C)NC[C@@H](O)COc1ccc(CC(N)=O)cc1`, the activity, negative = cell killing in assay [1] (setting [4]) is -18.7%; in assay [1] (setting [5]), 5.31%; in assay [1] (setting [6]) it was 1.1%; in assay [1] (setting [7]), -9.77%. For the same compound, the compound was classed as inactive in assay [2].

Consider `Nc1ncnc2c1ncn2[C@@H]1O[C@H](COP(=O)(O)O)[C@@H](O)[C@H]1O`, for which the activity, negative = cell killing in assay [1] (setting [4]) was 4.49%; in assay [1] (setting [5]), 20.2%; in assay [1] (setting [6]), -19.3%; in assay [1] (setting [7]), -13.6%. Moreover, in assay [2], the compound was called inactive.

The values are drawn from PubChem BioAssay (NCATS).
